An excerpt weighted towards active compounds, which were near 7.4% of everything screened.
ELG1 genotox = genotoxicity induction in ELG1-luciferase HEK293T cells; HEK293T ELG1-luciferase reporter, luminescence, 16 h; Potency, µM (top dose mostly 46 µM), most hits filed as activators; 330,000 compounds, 1.3% hits; further: nearly all actives have a fitted effect of over 60% in size
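Genotoxicity was scored as increased ELG1-luciferase reporter signal, measured by ONE-Glo luminescence (30 min, room temperature). Compound or vehicle exposure of the HEK293T reporter cells lasted 16 hr at 37°C.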
SMN2 splice up = enhancers of SMN2 splice variant expression | 210,000 compounds, 2.8% hits | HEK293 SMN2-luciferase splicing reporter, luminescence, 30-36 h | Potency, µM (top dose mostly 46.1 µM), most hits filed as activators; further: nearly all actives have a fitted effect of over 55% in size
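HEK293 cells carry an SMN2 minigene-luciferase reporter in which exon 7 inclusion puts luciferase in frame. Cells were seeded at 2000 cells/well, attached for 10-12 hours, then exposed to compounds for 30-36 hours at 37C before ONE-Glo luminescence.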
FLuc counter = inhibits or activates purified firefly luciferase, miR-21 counter-screen | P08659 | purified FLuc, Km substrates, luminescence inhibition | Potency, µM (series often up to 57.5 µM), most hits filed as inhibitors | 360,000 compounds, 6.9% hits | AID 588342; further: nearly all actives have a fitted effect of over 55% in size
Target sequence (P08659 whole entry, looked up): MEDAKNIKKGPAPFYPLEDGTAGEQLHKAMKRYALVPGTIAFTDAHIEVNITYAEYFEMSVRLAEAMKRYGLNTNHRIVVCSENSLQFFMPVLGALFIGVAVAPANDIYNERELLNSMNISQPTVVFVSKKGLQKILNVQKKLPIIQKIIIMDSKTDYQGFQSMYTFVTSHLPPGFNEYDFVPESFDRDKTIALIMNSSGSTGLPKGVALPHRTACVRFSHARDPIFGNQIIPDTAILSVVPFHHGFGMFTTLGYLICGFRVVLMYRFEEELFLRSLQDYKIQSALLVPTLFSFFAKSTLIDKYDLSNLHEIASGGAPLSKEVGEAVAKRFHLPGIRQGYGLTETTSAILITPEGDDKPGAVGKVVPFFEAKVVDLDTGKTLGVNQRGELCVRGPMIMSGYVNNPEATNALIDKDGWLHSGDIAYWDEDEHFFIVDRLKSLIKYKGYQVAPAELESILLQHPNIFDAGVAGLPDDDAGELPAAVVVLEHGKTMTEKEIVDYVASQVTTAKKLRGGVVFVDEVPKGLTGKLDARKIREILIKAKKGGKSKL
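Biochemical qHTS of compounds, final roughly 60 µM downward over six points, against 10 nM purified firefly luciferase using Km concentrations of substrates (10 uM D-luciferin, 10 uM ATP) in Tris acetate pH 7.5 buffer; luminescence output.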
Rab9 prom act = activates the Rab9 promoter. 320,000 compounds, 2.8% hits. AID 485297. Huh7 Rab9 promoter-luciferase reporter, luminescence, 24 h. Potency, µM (highest dose often 9.22 µM), actives largely listed as activators; further: nearly all actives have a fitted effect of over 60% in size
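Rab9 promoter-driven luciferase in stably transfected Huh7 cells; 1500 cells/well rested 2 h, exposed to compound in DMSO for 24 h at 37 °C, 5% CO2. Luminescence read 10 min after adding luciferase reagent at ambient temperature.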
NPC1 prom act = activates the NPC1 promoter | Huh7 NPC1 promoter luciferase reporter, 24 h | Potency, µM (series often up to 9.22 µM), most hits filed as activators | 320,000 compounds, 2.4% hits | AID 485313; further: nearly all actives have a fitted effect of over 60% in size
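Stable NPC1-promoter luciferase Huh7 line; cpd (DMSO) 24 h, 37 °C, 5% CO2; Amplite luciferase reagent 10 min RT; luminescence readout. qHTS format.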
Hits are given with their value; – = inactive; ? = inconclusive; · = no result shown; ! = not confirmed by another sample; [ ] = dose if it differs, or a comment. The call rests on the fitted dose curve; in most records, active means well fitted curve in the direction sought with a large enough effect; inconclusive means small, poorly fitted or top-dose-only effect, or another doubt; inactive means no such curve, though single readings can be large; an effect the other way counts as inactive or inconclusive.

SMILES | ELG1 genotox | SMN2 splice up | FLuc counter | Rab9 prom act | NPC1 prom act
Cc1c(C(=O)N2CCc3ccccc3C2)sc2nc(-c3ccccc3)cn12 | – | – | ? | – | –
COc1ccccc1-c1nn2c(-c3ccccc3Cl)nnc2s1 | – | – | – | – | –
Cc1cc(=O)[nH]c2c(C)cc(S(=O)(=O)N3CCCCC3)cc12 | 16µM | · | – | – | –
O=C(COc1ccccc1Cl)Nc1cccc(S(=O)(=O)NC2=NCCCCC2)c1 | – | · | 19µM | – | –
COc1cccc(C(=O)Nc2ccccc2F)c1 | ? | 11µM | ? | ? | –
COc1ccccc1NC(=O)COc1ccccc1 | ? | – | ? | – | –
Cc1nn(Cc2ccc(C(=O)NC(C)(C)C)o2)c(C)c1Br | – | – | – | – | –
CC(CCc1ccccc1)NC(=O)CSc1nc(N)cc(N)n1 (stereo not drawn) | – | – | – | – | –
Cc1cc2ncc(C(=O)Nc3ccsc3C(=O)O)c(C)n2n1 | ? | – | 12µM | ? | ?
CCN(C(=O)Cn1c(=O)n(Cc2ccc3c(c2)OCO3)c(=O)c2ccc(C(=O)NC3CCCCC3)cc21)c1cccc(C)c1 | · | – | – | · | ·
O=C(Nc1nc(-c2cccs2)cs1)c1cccc(S(=O)(=O)N2CCCCCC2)c1 | – | – | 15.1µM | ? | –
Cc1cccc(-n2c(O)c(C=Nc3cccc(O)c3)c3ccccc3c2=O)n1 | – | · | – | – | –
O=C(O)CSc1ncccc1[N+](=O)[O-] | · | –[9.22 µM] | · | · | ·
COC(=O)C(Cc1c[nH]c2ccccc12)NC(=O)c1ccccc1Br (stereo not drawn) | – | · | 4.26µM | – | –
O=C(NC(=S)Nc1ccc(F)cc1)c1ccc2c(c1)OCCO2 | ? | ? | 1.9µM | 0.5µM | 0.63µM
COc1cc2c(cc1OC)/C(=C/C(=O)c1ccccc1)NCC2 | – | · | – | – | –
COc1ccc(C(=O)O)cc1S(=O)(=O)Nc1ccccc1-c1ccccc1 | – | · | – | – | –
Nc1ccc(C(=O)N/N=C\c2cc(N=Nc3cccc4ccccc34)ccc2O)cc1 | – | – | 7.6µM | – | –
Nc1cccc(Oc2ccc3c(c2)C(=O)N(CC2CCCO2)C3=O)c1 (stereo not drawn) | – | · | 23.9µM | 1µM | 1.58µM
CCC(=O)n1nc(-c2ccco2)nc1SCc1ccccc1 | ? | ? | 15.1µM | – | –
COc1cc2ccccc2cc1C(=O)Nc1ccc(N2CCN(C)CC2)cc1 | 14µM | – | 4.8µM | 3.5µM | ?
O=C(OCC(=O)C12CC3CC(CC(C3)C1)C2)c1cnccn1 | – | · | – | – | –
c1ccc2[nH]c(NCc3ccc4c(c3)OCO4)nc2c1 | ? | · | 3.4µM | ? | ?
O=C(NCCc1cccs1)C1CC(c2ccc([N+](=O)[O-])cc2)=NO1 (stereo not drawn) | ? | ? | 13.5µM | 2.51µM | 3.55µM
Cc1ccc(NC(=O)CSc2nnc(-c3cccnc3)o2)c(C)c1 | ? | · | – | – | –
SMILES | ELG1 genotox | SMN2 splice up | FLuc counter | Rab9 prom act | NPC1 prom act
O=C(Nc1ccc(F)c([N+](=O)[O-])c1)c1ccc2c(c1)OCCO2 | – | – | 6µM | ? | –
CCC1CCCCN1CCCNC(=O)c1ccc2c(c1)c(C)c(C)n2C (stereo not drawn) | – | · | – | – | –
Cc1ccc(NC(=O)CCN2C(=O)c3ccccc3Sc3ncccc32)cc1 | – | · | – | – | –
Cc1ccc(CN(C)C(=O)C2CCC(=O)N(CC3CCCCC3)C2)o1 (stereo not drawn) | – | · | – | – | –
O=C(Nc1ccc(OCC(F)(F)C(F)F)c(C(F)(F)F)c1)c1ccccc1O | – | – | 21µM | – | –
CC1=C(C(=O)Nc2ccc(CC(=O)NCc3ccccc3C)cc2)SCCO1 | ? | · | 2.39µM | ? | –
Cc1ccc(-c2cc(C(=O)Oc3ccccc3)c3cccc(C)c3n2)cc1 | · | – | – | · | ·
Cc1cc(C(N)=O)nn1-c1c(Cl)cc(Cl)cc1Cl | – | · | – | – | –
O=C(O)c1ccc(Cl)c(S(=O)(=O)Nc2ccccc2C(=O)Nc2ccc(Cl)cc2)c1 | – | · | 26.9µM | – | –
CN(c1ccccc1)S(=O)(=O)c1nnc(NC(=O)COc2ccccc2)s1 | – | · | 0.43µM! | – | –
CCCCCOC(=O)CSc1ncnc2sc3c(c12)CCC(C)C3 (stereo not drawn) | · | – | – | · | ·
COc1ccc(/C=N/NC(=O)c2cccc([N+](=O)[O-])c2)cc1O | – | – | 21µM | – | –
COc1ccc(CNC(=O)c2nccnc2CO)cc1 | – | · | – | – | –
c1cc2c(cc1C1=NNC(=NC3CC3)SC1)OCCO2 | ? | – | 0.239µM | 0.0013µM | 0.0003µM

Bioassay records: PubChem, National Center for Advancing Translational Sciences (NCATS)
